An excerpt weighted towards active compounds, which were near 18% of everything screened.
HepG2 viability – counter-screen for TGF-b inhibitors: cytotoxicity in HepG2 cells; HepG2 CAGA-GFP viability, ATP luminescence, 18 h; Potency, µM (series often up to 46.1 µM), hits mostly cytotoxic; hit rate 0.76% among 410,000
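CellTiter-Glo luminescence gave cytotoxicity after 18 hours at 37 degrees C. The cells were HepG2 CAGA-GFP in 1% FBS DMEM, stimulated with 500 pg/mL TGF-beta after compound addition. %Activity was normalised to no-cell wells (complete cell-killing) and DMSO (no toxicity), and curves were fitted and classified.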
DT40 TDP1 no CPT – qHTS for Inhibitors of human tyrosyl-DNA phosphodiesterase 1 (TDP1): qHTS in cells in absence of CPT; hit rate 15% among 420,000; AID 686978, 2013; Potency, µM (top dose mostly 46.2 µM), most hits filed as inhibitors; DT40 Tdp1-/- hTDP1 cells, no CPT, ATP luminescence, 48 h; note: nearly all actives have a fitted effect of over 55% in size
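Chicken DT40 Tdp1-/- cells complemented with human TDP1, screened without camptothecin (DMSO vehicle only), 400 cells/well. Compounds pin-transferred, cells incubated at 37 °C for at least 48 hr. Growth read as ATP-dependent luminescence (CellTiter-Glo, 30 min at RT).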
DT40 TDP1 CPT – DT40-hTDP1 cell growth loss with CPT; chicken DT40 Tdp1-/-;hTDP1 cells + 20 nM CPT, ATP luminescence, 48 h; Potency, µM (titrated, usually from 46.2 µM), hits mostly inhibitors; hit rate 12% among 420,000; AID 686979; note: nearly all actives have a fitted effect of over 55% in size
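Chicken DT40 Tdp1-/- cells stably complemented with human TDP1 were seeded at 400 cells/well in medium containing 20 nM camptothecin, exposed to pin-transferred compounds, and grown at 37 °C for at least 48 hr. Viability was read as ATP luminescence.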
TDP1 inh – blocks human tyrosyl-DNA phosphodiesterase 1; AID 485290; hit rate 0.28% among 350,000; Potency, µM (titrated, usually from 130 µM), most hits filed as inhibitors; recombinant TDP1, AlphaScreen DNA substrate cleavage; Q9NUW8; note: nearly all actives have a fitted effect of over 40% in size
Target sequence (Q9NUW8 whole entry, looked up): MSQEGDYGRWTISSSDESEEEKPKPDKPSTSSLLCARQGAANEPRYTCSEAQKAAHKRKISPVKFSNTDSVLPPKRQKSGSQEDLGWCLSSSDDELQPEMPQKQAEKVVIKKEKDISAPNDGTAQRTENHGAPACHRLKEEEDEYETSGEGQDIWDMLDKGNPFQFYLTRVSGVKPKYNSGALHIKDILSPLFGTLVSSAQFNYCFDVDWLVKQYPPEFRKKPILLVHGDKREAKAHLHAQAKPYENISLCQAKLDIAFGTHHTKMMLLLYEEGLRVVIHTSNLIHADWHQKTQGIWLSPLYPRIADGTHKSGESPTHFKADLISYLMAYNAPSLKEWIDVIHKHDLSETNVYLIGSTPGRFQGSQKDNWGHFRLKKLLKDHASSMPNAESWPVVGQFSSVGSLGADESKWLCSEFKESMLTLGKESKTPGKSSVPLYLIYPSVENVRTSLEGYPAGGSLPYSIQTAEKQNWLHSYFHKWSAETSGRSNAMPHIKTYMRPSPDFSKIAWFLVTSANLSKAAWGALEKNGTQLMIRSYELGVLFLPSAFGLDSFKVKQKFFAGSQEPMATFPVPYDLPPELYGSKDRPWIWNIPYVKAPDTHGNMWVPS
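Here, a 5' biotin and 3' phosphotyrosine-FITC DNA oligonucleotide reports Tdp1 activity: intact substrate bridges AlphaScreen beads, while cleavage leaves a 3' phosphate and drops signal. All incubations at room temperature.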
TGFb SMAD3 inh – blocks TGF-b signaling | Potency, µM (series often up to 46.1 µM), hits mostly inhibitors | HepG2 CAGA-GFP TGF-b/SMAD3 reporter, GFP fluorescence, 18 h; TGF-beta stimulated, 500 pg/mL final | hit rate 1.2% among 410,000 | AID 588855; note: nearly all actives have a fitted effect of over 65% in size
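HEPG2 CAGA-GFP cells (1000/well, DMEM with 1% FBS) were pre-incubated 2 h at 37 degrees C, given compound by pin tool, then stimulated with TGF-beta at 500 pg/mL final for 18 h before per-cell GFP fluorescence imaging.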
IL-1B inflam inh – blocks inflammasome-driven IL-1 beta release | THP-1 LPS/ATP IL-1B secretion, AlphaLISA, 16 h; hits give low values | activity change, % at 57.5 µM | hit rate 4.7% among 360,000 | AID 743279; in the data active = activity change below about -50%; inconclusive = mostly about -30% to -49%
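THP-1 cells pretreated 1 hr with compounds (up to 57.5 uM final), then stimulated with LPS (250 ng/mL final) plus ATP (1.25 mM final); secreted IL-1B measured by AlphaLISA after 16 hr, decreased signal indicating inhibition.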
Hits are given with their value; 0 = inactive; ? = inconclusive; - = no result shown; ! = not active in a repeat; [ ] = remark or other dose. Unless noted, calls come from the whole dose curve; as a rule, active = well fitted curve in the direction sought with a large enough effect; inconclusive = small, poorly fitted or top-dose-only effect, or another doubt; inactive = no such curve, though single readings can be large; an effect the other way counts as inactive or inconclusive.

SMILES | HepG2 viability | DT40 TDP1 no CPT | DT40 TDP1 CPT | TDP1 inh | TGFb SMAD3 inh | IL-1B inflam inh
O=C(COC(=O)c1cccnc1Cl)NCc1ccco1 | 0 | 0 | 0 | 39.8µM | 0 | 0
CN1CCN(c2ccc(NC(=O)COc3ccc4ccccc4c3)cc2)CC1 | 0 | ? | ? | - | 0 | 0
CCN(CC)CCCNC(=O)c1[nH]c2ccccc2c1Sc1ccc(Cl)cc1 | 0 | 14.6µM | ? | - | ? | -76.1
CCOCCCNCc1cccc(OC)c1 | 0 | 0 | 0 | 0 | 0 | 0
COC(=O)N/N=C(\C)c1cccs1 | 0 | 0 | 0 | 0 | 0 | 0
Clc1ccc(-c2cn(-c3ccc(Cl)cc3)c3[n+]2CCCCC3)cc1 | 0 | 7.3µM | 8.2µM | 0 | 0 | 0
COCCN(Cc1cc2c(C)cc(C)cc2nc1Cl)C(=O)c1ccccc1F | 0 | 8.2µM | 10.3µM | 0 | ? | 0
COc1ccc2[nH]cc(CCO)c2c1 | - | 0 | 0 | 0 | - | -
CCCCC1(Cc2ccc([N+](=O)[O-])cc2)C(=O)N(c2ccccc2)N(c2ccccc2)C1=O | 0 | ? | ? | 0 | 0 | -58
CCN(CC)CCCN(C(=O)c1ccccc1F)c1nc(-c2ccc(OC)cc2)cs1 | 0 | ? | ? | - | ? | -65
Cc1cccc(OCC(=O)Nc2nc3c(s2)CC(C(C)(C)C)CC3)c1C (stereo not given) | 0 | 18µM | 16µM | 0 | 0 | -
O=C(O)C1=C(C(=O)Nc2ccc(F)c(Cl)c2)CCCC1 | 0 | 0 | 0 | 0 | 0 | 0
Cc1ccc(F)cc1S(=O)(=O)NCc1nc(N2CCCC2)c2cccc(C)c2n1 | - | 23.1µM | ? | - | - | -
Cc1ccc(S(=O)(=O)Nc2ccc(C(=O)N3CCCC3)cc2)cc1 | 0 | 0 | 0 | 0 | 0 | 0
COC(=O)/C=C/c1cc(F)ccc1S(=O)(=O)NC(C)(C)C | 0 | ? | 0 | - | 0 | 0
Cc1ccc(-c2nnc(Nc3ccc(Cl)c(Cl)c3)c3ccccc23)cc1S(=O)(=O)NCCO | 0 | 18µM | 18µM | 0[12.3 µM] | 11µM | -
Cc1cc(C(=O)C(C)OC(=O)c2ccc(NC(=O)CC#N)cc2)c(C)n1-c1ccc(OC(F)F)cc1 (stereo not given) | 0 | 11.6µM | 23.1µM | 0 | 0 | ?
COc1cccc(NC(=O)c2cccc(S(=O)(=O)N3CCN(Cc4ccccc4)CC3)c2)c1 | 0 | ? | ? | - | 0 | ?
CC(C)C(=O)N1CCN(c2ccccc2NC(=O)c2cc([N+](=O)[O-])ccc2N2CCOCC2)CC1 | 0 | 13µM | ? | 0 | 0 | 0
COc1cccc(C2C(C(=O)Nc3ccccc3OC)=C(C)Nc3nc4ccccc4n32)c1 (stereo not given) | 0 | 15µM | ? | 0 | 0 | -
COc1ccccc1C(=O)Nc1ccccc1C(=O)NC1CCCCC1 | 0 | ? | ? | 0 | 0 | 0
NS(=O)(=O)c1ccc(NC(=O)c2cccc(Cl)c2)cc1 | 0 | 0 | 0 | 0 | 0 | ?
CCOC(=O)C1(Cc2ccc(OC)cc2)CCN(C(=O)c2cccc3nccnc23)CC1 | 0 | 0 | 0 | - | 0 | 0
Cc1ccccc1-c1cc2nc(NCCN3CCCC3)n(C)c(=O)c2s1 | 0 | ? | ? | - | 0 | 0
CN(C(=O)c1sc2nc(N3CCOCC3)c3c(c2c1N)CCCC3)c1ccccc1 | 0 | 23µM | ? | 0 | 0 | 0
SMILES | HepG2 viability | DT40 TDP1 no CPT | DT40 TDP1 CPT | TDP1 inh | TGFb SMAD3 inh | IL-1B inflam inh
COc1ccc(S(=O)(=O)N2CCN(C(=O)c3ccc([N+](=O)[O-])o3)CC2)cc1 | 0 | 20.6µM | 10.3µM | 44.7µM | ? | -82.2
COc1ccc(C(=O)NCCc2cc3c(OC)ccc(OC)c3[nH]c2=O)cc1OC | 0 | ? | ? | 0 | 0 | 0
COc1cc(F)ccc1-c1csc(C(C)(O)c2ccccc2)n1 (stereo not given) | 0 | 18µM | ? | - | 0 | 0
Nc1ccccc1Nc1cccc(C(F)(F)F)c1 | 0 | ? | 0 | 0 | 0 | -156.9
CC(C(=O)OCC(=O)c1ccc([N+](=O)[O-])cc1)N1C(=O)C2C3CCC(C3)C2C1=O (stereo not given) | 0 | ? | 16.4µM | 0 | 0 | 0
O=C(CN1C(=O)CSc2ccc(S(=O)(=O)N3CCCC3)cc21)Nc1cccc(Cl)c1 | 0 | 23µM | ? | 0 | 0 | -
COc1ccc(CNc2cc(C)nc3ccc(OC)cc23)cc1 | 0 | 21µM | ? | 0 | 0 | -93
COc1cccc(Cn2c(=O)c(-c3cccs3)nc3cnc(N4CCOCC4)nc32)c1 | - | 0 | 0 | - | - | -
CCOC(=O)C(NC(=O)CC(C)C)(Nc1sc(C)c(CC)c1C#N)C(F)(F)F (stereo not given) | 0 | ? | ? | 0 | 0 | 0
Fc1cc(Cl)ccc1Nc1nc(NCc2ccccc2)nc2ccsc12 | 0 | 9.2µM | 12µM | - | ? | 0
CCOc1ccc(-c2nc(C#N)c(NCc3ccc4c(c3)OCO4)o2)cc1 | 0 | 15µM | ? | 0 | 0 | 0
Cn1c(=O)[nH]c(=O)c2c1nc(N1CCOCC1)n2CC(=O)c1ccccc1 | 0 | 0 | 0 | 0 | 0 | 0
CCNC(=S)NNC(=O)c1c(Cl)c(C)nn1C | 0 | 0 | 0 | 0 | 0 | 0
CCCn1c(SCC(=O)Nc2c(C)cccc2CC)nnc1C(C)C | 0 | 0 | 0 | 0 | 0 | 0
Cc1nc(N2CCOCC2)c2oc3ccccc3c2n1 | 0 | 18µM | ? | 0 | 0 | 0
Cc1c(P(=S)(c2ccccc2)c2ccccc2)c2ccccc2n1CCCc1ccccc1 | - | - | - | 0 | - | -
C[C@H]1CN([C@@H](C)CO)C(=O)c2cc(Br)cnc2O[C@H]1CN(C)C(=O)c1ccccn1 | 0 | 0 | 0 | - | 0 | 0
CCc1ccc(NCc2cc3c(C)nn(-c4ccccc4)c3[nH]c2=O)cc1 | 0 | 13µM | 21µM | 0 | 0 | 0
CCC1CN(C(=O)N2CCC(C(=O)NCCCc3ccccc3)CC2)c2cc(C)ccc2O1 (stereo not given) | 0 | 13µM | ? | 0 | 0 | -
O=C(NCCc1csc(-c2cccc(F)c2)n1)C(=O)Nc1cc(F)ccc1F | 0 | 0 | 0 | 0 | 0 | -
CC1=CCC(C(=O)O)C(C(=O)NC2CCCCC2)C1 (stereo not given) | 0 | 0 | 0 | 32µM | 0 | 0
COc1ccc(OC)c(S(=O)(=O)NCCS(=O)(=O)N2CCN(c3ccccc3)CC2)c1 | 0 | 16µM! | 21µM! | 0 | ? | 0

Screening results (PubChem BioAssay)
